Measured values published in PubChem BioAssay (NCATS).
Results filed as inconclusive are left out. The source made the active and inactive calls. The call rests on the fitted dose curve; in most records, active means well fitted inhibition curve with a large enough effect; inconclusive means small, poorly fitted or top-dose-only effect; inactive means flat fitted curve, though single readings scatter.

Test system: CP211
Test: qHTS profiling for inhibitors of Plasmodium falciparum proliferation (AID 504749); further: nearly all actives have a fitted effect of over 60% in size;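 on activity, negative = inhibition: 0% = DMSO vehicle and full inhibition = artemisinin control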
Conditions: P. falciparum in erythrocytes, SYBR Green DNA, 72 h; series mostly up to 28.7 µM; activity, negative = inhibition: at the top concentration
Outline: (§1)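 SYBR Green fluorescence (ex 485 nm, em 535 nm) reports parasite DNA after 72 h compound exposure of infected red cells at 0.3% parasitemia, 2.5% hematocrit; signal normalized to 0.29 uM artemisinin and vehicle wells.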
Potency means the concentration at half of the fitted maximal effect.

SMILES | activity, negative = inhibition | Potency
O=NN(CCCl)C(=O)NC1CCCCC1 | -1.52% (inactive) | 
CC[C@H](C)C(=O)O[C@H]1C[C@@H](C)C=C2C=C[C@H](C)[C@H](CC[C@@H]3C[C@@H](O)CC(=O)O3)[C@H]21 | 7.73% (inactive) | 
Cc1cccc(Nc2ccncc2S(=O)(=O)NC(=O)NC(C)C)c1 | -9.59% [at 12.8 µM] (inactive) | 
CN1CCN(c2c(F)cc3c(=O)c(C(=O)O)cn(CCF)c3c2F)CC1 | -1.52% (inactive) | 
CCOC(=O)[C@H](CCc1ccccc1)N[C@H]1CS[C@H](c2cccs2)CN(CC(=O)O)C1=O | -0.131% (inactive) | 
N=C(N)c1ccc(OCCCCCOc2ccc(C(=N)N)cc2)cc1 |  | 849 nM (active)

Test system: CP215
Test: as above
Conditions: P. falciparum in erythrocytes, SYBR Green DNA, 72 h; series mostly up to 28.7 µM; activity, negative = inhibition: at the top concentration
Outline: as §1

SMILES | activity, negative = inhibition | Potency
CCCc1cc(C(N)=S)ccn1 | 3.54% (inactive) | 
CCCN[C@H]1CCc2nc(N)sc2C1 | -0.689% (inactive) | 
CC(C)Cn1cnc2c(N)nc3ccccc3c21 | 2.73% (inactive) | 
Nc1nc(N)nc(-c2cc(Cl)ccc2Cl)n1 | -1.22% (inactive) | 
OC(Cn1cncn1)(Cn1cncn1)c1ccc(F)cc1F | -4.11% (inactive) | 
CC(C)OC(=O)C(C(=O)OC(C)C)=C1SC=CS1 | 1.46% (inactive) | 
NCCCC(O)(P(=O)(O)O)P(=O)(O)O | 4.88% (inactive) | 
CC1=CC(=O)c2ccccc2C1=O | -0.105% (inactive) | 
Nc1ccc(S(=O)(=O)Nc2ccccn2)cc1 | 10% [at 12.8 µM] (inactive) | 
Cc1noc(NS(=O)(=O)c2ccc(N)cc2)c1C | 0.57% (inactive) | 
O=c1cc(O)c(Cl)c[nH]1 | 2.91% (inactive) | 
CNC1CCCN(c2c(F)cc3c(=O)c(C(=O)O)cn(C4CC4)c3c2OC)C1 (stereo not given) | 2.44% (inactive) | 
C#CCN[C@@H]1CCc2ccccc21 | -6.23% (inactive) | 
COc1cc(NCc2ccc3nc(N)nc(N)c3c2C)cc(OC)c1OC |  | 675 nM (active)
N[C@@H](C(=O)N[C@@H]1C(=O)N2C(C(=O)O)=C(Cl)CS[C@H]12)c1ccccc1 | 6.98% (inactive) | 
CN(C)CCc1c[nH]c2ccc(CS(=O)(=O)N3CCCC3)cc12 | 4.91% (inactive) | 
C[C@]12C=CC(=O)C=C1CC[C@@H]1[C@@H]2C(=O)C[C@@]2(C)[C@H]1CC[C@]2(O)C(=O)CO | 0.344% (inactive) | 
Nc1[nH]c(=O)ncc1F | 10.6% [at 12.8 µM] (inactive) | 
COc1ccc(-c2ccc3cc(C(=O)O)ccc3c2)cc1C12CC3CC(CC(C3)C1)C2 | 2.2% (inactive) | 
O=NN(CCCl)C(=O)NC1CCCCC1 | 2.42% (inactive) | 
Cc1cccc(Nc2ccncc2S(=O)(=O)NC(=O)NC(C)C)c1 | -0.862% [at 12.8 µM] (inactive) | 
CN1CCN(c2c(F)cc3c(=O)c(C(=O)O)cn(CCF)c3c2F)CC1 | 2.56% (inactive) | 
CCOC(=O)[C@H](CCc1ccccc1)N[C@H]1CS[C@H](c2cccs2)CN(CC(=O)O)C1=O | -0.937% (inactive) | 
N=C(N)c1ccc(OCCCCCOc2ccc(C(=N)N)cc2)cc1 |  | 1070 nM (active)

Test system: CP217
Test: as above
Conditions: P. falciparum in erythrocytes, SYBR Green DNA, 72 h; series mostly up to 28.7 µM; activity, negative = inhibition: at the top concentration
Outline: as §1

SMILES | activity, negative = inhibition | Potency
NC(=O)N1c2ccccc2CC(=O)c2ccccc21 | -6.31% (inactive) | 
CNS(=O)(=O)Cc1ccc2[nH]cc(CCN(C)C)c2c1 | -1.76% (inactive) | 
CCCc1cc(C(N)=S)ccn1 | 4.62% (inactive) | 
CCCN[C@H]1CCc2nc(N)sc2C1 | -2.39% (inactive) | 
COc1ccc(C(=O)CC(=O)c2ccc(C(C)(C)C)cc2)cc1 | -0.283% (inactive) | 
CC(C)Cn1cnc2c(N)nc3ccccc3c21 | -14.6% (inactive) | 
Nc1nc(N)nc(-c2cc(Cl)ccc2Cl)n1 | -3.69% (inactive) | 
OC(Cn1cncn1)(Cn1cncn1)c1ccc(F)cc1F | 9.34% (inactive) | 
CC(C)OC(=O)C(C(=O)OC(C)C)=C1SC=CS1 | 1.27% (inactive) | 
NCCCC(O)(P(=O)(O)O)P(=O)(O)O | 5.15% (inactive) | 
CC1=CC(=O)c2ccccc2C1=O | -0.896% (inactive) | 
Nc1ccc(S(=O)(=O)Nc2ccccn2)cc1 | -14.3% [at 12.8 µM] (inactive) | 
Cc1noc(NS(=O)(=O)c2ccc(N)cc2)c1C | -4.82% (inactive) | 
O=c1cc(O)c(Cl)c[nH]1 | 0.689% (inactive) | 
Cn1nnc2c(C(N)=O)ncn2c1=O | -2.1% (inactive) | 
CNC1CCCN(c2c(F)cc3c(=O)c(C(=O)O)cn(C4CC4)c3c2OC)C1 (stereo not given) | -13.4% (inactive) | 
C#CCN[C@@H]1CCc2ccccc21 | 4.53% (inactive) | 
COc1cc(NCc2ccc3nc(N)nc(N)c3c2C)cc(OC)c1OC |  | 282 nM (active)
N[C@@H](C(=O)N[C@@H]1C(=O)N2C(C(=O)O)=C(Cl)CS[C@H]12)c1ccccc1 | 6.51% (inactive) | 
CN(C)CCc1c[nH]c2ccc(CS(=O)(=O)N3CCCC3)cc12 | -9.09% (inactive) | 
C[C@]12C=CC(=O)C=C1CC[C@@H]1[C@@H]2C(=O)C[C@@]2(C)[C@H]1CC[C@]2(O)C(=O)CO | -0.435% (inactive) | 
Nc1[nH]c(=O)ncc1F | -5.29% [at 12.8 µM] (inactive) | 
COc1ccc(-c2ccc3cc(C(=O)O)ccc3c2)cc1C12CC3CC(CC(C3)C1)C2 | 0.653% (inactive) | 
O=NN(CCCl)C(=O)NC1CCCCC1 | -0.68% (inactive) | 
CC[C@H](C)C(=O)O[C@H]1C[C@@H](C)C=C2C=C[C@H](C)[C@H](CC[C@@H]3C[C@@H](O)CC(=O)O3)[C@H]21 | -1.87% (inactive) | 
Cc1cccc(Nc2ccncc2S(=O)(=O)NC(=O)NC(C)C)c1 | -6.56% [at 12.8 µM] (inactive) | 
CN1CCN(c2c(F)cc3c(=O)c(C(=O)O)cn(CCF)c3c2F)CC1 | -7.76% (inactive) | 
N=C(N)c1ccc(OCCCCCOc2ccc(C(=N)N)cc2)cc1 |  | 2240 nM (active)

Test system: CP237
Test: as above
Conditions: P. falciparum in erythrocytes, SYBR Green DNA, 72 h; series mostly up to 28.7 µM; activity, negative = inhibition: at the top concentration
Outline: as §1

SMILES | activity, negative = inhibition | Potency
NC(=O)N1c2ccccc2CC(=O)c2ccccc21 | 1.76% (inactive) | 
CNS(=O)(=O)Cc1ccc2[nH]cc(CCN(C)C)c2c1 | -5.41% (inactive) | 
CCCc1cc(C(N)=S)ccn1 | -0.115% (inactive) | 
CCCN[C@H]1CCc2nc(N)sc2C1 | -1.32% (inactive) | 
CC(C)Cn1cnc2c(N)nc3ccccc3c21 | -18.2% (inactive) | 
Nc1nc(N)nc(-c2cc(Cl)ccc2Cl)n1 | -12.1% (inactive) | 
OC(Cn1cncn1)(Cn1cncn1)c1ccc(F)cc1F | 1.29% (inactive) | 
CC(C)OC(=O)C(C(=O)OC(C)C)=C1SC=CS1 | 3.61% (inactive) | 
NCCCC(O)(P(=O)(O)O)P(=O)(O)O | 3.43% (inactive) | 
Nc1ccc(S(=O)(=O)Nc2ccccn2)cc1 | 2.28% [at 12.8 µM] (inactive) | 
Cc1noc(NS(=O)(=O)c2ccc(N)cc2)c1C | -9.38% (inactive) | 
O=c1cc(O)c(Cl)c[nH]1 | 11.6% (inactive) | 
Cn1nnc2c(C(N)=O)ncn2c1=O | -6.58% (inactive) | 
CNC1CCCN(c2c(F)cc3c(=O)c(C(=O)O)cn(C4CC4)c3c2OC)C1 (stereo not given) | -3.72% (inactive) | 
C#CCN[C@@H]1CCc2ccccc21 | 6.62% (inactive) | 
COc1cc(NCc2ccc3nc(N)nc(N)c3c2C)cc(OC)c1OC |  | 141 nM (active)
N[C@@H](C(=O)N[C@@H]1C(=O)N2C(C(=O)O)=C(Cl)CS[C@H]12)c1ccccc1 | 7.63% (inactive) | 
CN(C)CCc1c[nH]c2ccc(CS(=O)(=O)N3CCCC3)cc12 | 9.59% (inactive) | 
C[C@]12C=CC(=O)C=C1CC[C@@H]1[C@@H]2C(=O)C[C@@]2(C)[C@H]1CC[C@]2(O)C(=O)CO | 3.89% (inactive) | 
Nc1[nH]c(=O)ncc1F | 5.39% [at 12.8 µM] (inactive) | 
COc1ccc(-c2ccc3cc(C(=O)O)ccc3c2)cc1C12CC3CC(CC(C3)C1)C2 | -6.4% (inactive) | 
O=NN(CCCl)C(=O)NC1CCCCC1 | -1.16% (inactive) | 
CC[C@H](C)C(=O)O[C@H]1C[C@@H](C)C=C2C=C[C@H](C)[C@H](CC[C@@H]3C[C@@H](O)CC(=O)O3)[C@H]21 | 12.4% (inactive) | 
Cc1cccc(Nc2ccncc2S(=O)(=O)NC(=O)NC(C)C)c1 | -2.54% [at 12.8 µM] (inactive) | 
CN1CCN(c2c(F)cc3c(=O)c(C(=O)O)cn(CCF)c3c2F)CC1 | 3.83% (inactive) | 
CCOC(=O)[C@H](CCc1ccccc1)N[C@H]1CS[C@H](c2cccs2)CN(CC(=O)O)C1=O | -20% (inactive) | 
N=C(N)c1ccc(OCCCCCOc2ccc(C(=N)N)cc2)cc1 |  | 251 nM (active)
